We go through 59 molecules from ChEMBL document CHEMBL3988442, “University of Dundee, Small-Polar-MMV Screening Library” (2021).

About 13,000 (27%) of roughly 48,000 compounds showed an effect of 50% or more. The list shows a part of the results.

This experiment concerns Wolbachia pipientis. Put plainly: Anti-Wolbachia Cell-Based Screen. It is filed as functional. Further details: scale not given: in the data most compounds retested in dose-response had high values. As to conditions: 5 µM.
For the molecule `CN1CC(c2n[nH]c(=O)n2-c2cccc(Cl)c2)CC1=O` (centres undefined), the “Percent Effect” value is given as -17.26%.
As for `O=C(c1ccco1)N1CC[C@@H]2O[C@H](COCC3CCOCC3)CC[C@@H]21`, the figure is -18.62%; as for `Cc1ccc(S(=O)(=O)N2CSCC2C(=O)N(C)C2CC2)cc1Cl` (centres undefined), 4.535%; as for `Fc1ccc(CN2C[C@@H]3OCCN(CCN4CCCC4)[C@@H]3C2)cc1.O=C(O)C(F)(F)F.O=C(O)C(F)(F)F.O=C(O)C(F)(F)F`, -5.638%.
In the case of `Cc1ccc(CN2CCCC3(CCCCN3S(C)(=O)=O)C2)s1.O=C(O)C(F)(F)F` (centres undefined), the “Percent Effect” value is -28.3%.
For the molecule `COC(=O)c1ccc(CN2CCC(c3n[nH]c(C)n3)CC2)s1`, the “Percent Effect” value came to 96.4%.
Take `O=C(NC[C@]1(O)CN(Cc2ccccc2F)C[C@H]1O)c1cscn1`: the “Percent Effect” value is reported as 81.64%.
Next, `CC1CCCN(Cc2c(C3CC3)[nH]c3ncccc23)C1` (centres undefined): 97.08%; `Cc1ccc(-c2cc(CNCCn3cc(C)cn3)on2)cc1`: -23.87%; `CCOCC(O)CN1CCN(C(=O)c2cnc3n[nH]c(C)c3c2)CC1` (centres undefined): -0.1708%.
As for `CC(C(=O)N(C)C)S(=O)(=O)c1cc2c(cc1Cl)OCCO2` (centres undefined), the “Percent Effect” value is given as 4.925%.
For `O=C(CCCn1nnc(-c2ccc(F)cc2)n1)N1CCOCC(CO)C1` (centres undefined), the “Percent Effect” value was -1.392%.
In the case of `COCCN(Cc1ccco1)Cc1nc(-c2ccsc2)no1`, the “Percent Effect” value is reported as 17.38%.
As for `CCNC(=O)NCc1ccccc1NS(=O)(=O)c1ccccc1`, the figure is 26.47%; as for `Cc1cccc(-c2nc(C)nn2CC(=O)NC(C)C2CC2)c1` (centres undefined), 96.27%.
Next, `O=C(NCc1cccnc1N1CCCC(O)C1)c1ccc2[nH]nnc2c1` (centres undefined): 86.94%; `Cc1cc(C(=O)N2CCCC(c3noc(C)n3)C2)[nH]n1` (centres undefined): -10.2%; `Cc1nnnn1-c1ccc(CC(=O)N2CCOCC(O)C2)cc1` (centres undefined): -21.98%.
As for `CCN1CC2(CCC1=O)CCN(c1ccc(C(C)=O)cn1)CC2`, the figure is 0.06704%; as for `Cn1cc(-c2ncc3c(c2C(=O)O)CCN(Cc2ccccn2)C3)cn1.O=C(O)C(F)(F)F.O=C(O)C(F)(F)F`, 106.1%; as for `CN1CCN(c2cc(CCNC(=O)C3CCC3)nc(C3CC3)n2)CC1`, -16.77%.
In the case of `CCN(C)C[C@@H]1CN(Cc2cccc(O)c2)C[C@@H]1CO`, the “Percent Effect” value is recorded as -2.333%.
In the case of `N#CCc1ccc(NC(=O)N[C@H](CO)Cc2ccc(O)cc2)cc1`, the “Percent Effect” value amounted to -6.882%.
Consider `O=C(NCC(O)COc1ccccc1)C1(c2ccc(F)cc2)CC1` (centres undefined), for which the “Percent Effect” value was -6.241%.
With `CCSc1ccccc1C(=O)N(CCOC)Cc1ccoc1`, the “Percent Effect” value is recorded as 121.3%.
Next, `Cc1nnc(CN2CCC(N(C)Cc3nnc(C4CC4)n3C)C2)o1` (centres undefined): -3.428%.
Next, `CN(C)C[C@@H]1C[C@@H]2CN(Cc3nccn3C)CC[C@@H]2N1CC1CC1`: 107.7%; `CC(OCC1CC1)C(=O)N1CCCN(c2ncccc2C#N)CC1` (centres undefined): 0.6677%; `CCCNC(=O)N1CCC(Oc2cc(C)ccc2F)(C(=O)O)CC1`: -9.891%.
Next, `Cc1nc(C(=O)N2CC(C)Sc3ccccc32)cs1` (centres undefined): -0.9397%.
On to `COc1ccc2c(c1)nc1n2[C@@H](CNCc2cnn(C)c2)COC1`, for which the “Percent Effect” value is 1.636%.
Next, `COc1cccc(-c2n[nH]cc2C(=O)NC(C)c2nc(C(C)C)no2)c1` (centres undefined): -2.83%; `Cc1cc(NCc2ccccc2CN2CCCCC2)n2ncnc2n1`: -7.326%.
As for `Cc1ccc(NC2CCN(C(=O)c3cnn(C(C)(C)C)c3)CC2)nn1`, the figure is 89.59%; as for `Cl.Nc1nc(Nc2ccccc2)cc(N2CCNCC2)n1`, 122.8%; as for `COC(=O)C(C)NCc1ccc2[nH]c(C)c(C)c2c1` (centres undefined), -1.475%.
Turning to `O=C(NC1CC1)c1cc(NC(=O)N2CCCC(O)C2)ccc1Cl` (centres undefined), the “Percent Effect” value is listed as -7.994%.
Take `CN(C)C(=O)CCC1CCCN(Cc2ccc(-c3cccnc3)cc2)C1` (centres undefined): the “Percent Effect” value amounted to -4.388%.
Next, `Cc1nc(CN2CC[C@H]3[C@@H]2CCC(=O)N3c2cnn(C)c2)cs1.O=C(O)C(F)(F)F`: 98.36%.
As for `Cc1ccc(F)c(OC2(C(=O)O)CCN(C(=O)c3ccco3)CC2)c1`, the figure is -23.64%; as for `O=C(COCC1CC1)Nc1cc(-c2ccc(Br)s2)n[nH]1`, -5.562%.
As for `Cc1cc(C)n(CC2(CNC(=O)C(c3ccccc3F)N(C)C)CC2)n1` (centres undefined), the figure is -12.38%; as for `O=c1c2cccnc2cnn1CC(O)c1ccc(F)c(F)c1` (centres undefined), -16.55%.
Consider `CC(O)CCN(C)S(=O)(=O)Cc1ccc(Br)cc1` (centres undefined), for which the “Percent Effect” value is on record as -1.579%.
As to `CS(=O)(=O)CCNC(=O)N(Cc1ccoc1)C1CCCCC1`, the “Percent Effect” value is -12.04%.
As for `O=C(c1nc2c(s1)CCCN2C(=O)C1CC1)N1CCCC1`, the figure is 12.54%; as for `CN(C)CCn1c2c(ccc1=O)CC(NCc1cccnc1)CC2.O=C(O)C(F)(F)F.O=C(O)C(F)(F)F.O=C(O)C(F)(F)F` (centres undefined), -9.426%; as for `O=C(NC1CC1)C1CCc2nnc(-c3cccnc3)n21` (centres undefined), 102.7%.
In the case of `COc1ncc(-c2c(C#N)c(N)nc3c2CCc2[nH]ccc2-3)cn1`, the “Percent Effect” value was -13.65%.
In the case of `Cc1nn(C)c2cnn(C(C)C(=O)NCc3cccnc3)c12` (centres undefined), the “Percent Effect” value is 10.06%.
Next, `Cc1ncc2c(n1)CN(Cc1cn3ccsc3n1)CC2`: -12.96%; `Cc1ccc(C)c(C(=O)CN2C(=O)c3ccccc3CS2(=O)=O)c1`: -17.22%.
With `O=C(NCC1CC1)[C@@H]1CCO[C@@H]2CCN(Cc3ccc(F)cc3)C[C@H]21.O=C(O)C(F)(F)F`, the “Percent Effect” value was -1.927%.
Take `COc1ccc2c(c1)C(C(=O)N(C)CCn1ccnc1C)CC(=O)N2` (centres undefined): the “Percent Effect” value was found to be -6.574%.
Regarding `Cc1ccccc1CN1CCN(Cc2nccn2C)CC1`, the “Percent Effect” value stood at -1.21%.
As for `N[C@@H](C(=O)N1CCN(c2ccccc2Cl)C(=O)C1)c1ccccc1`, the figure is 1.545%; as for `Cc1ccc(NC2CCCN(C3Cc4ccccc4C3)C2)nn1` (centres undefined), -17.09%; as for `Nc1nccc(N2CCNC(C(=O)NCc3ccccn3)C2)n1` (centres undefined), -0.8592%.
As for `CNS(=O)(=O)c1cccc(C(C)NCc2ccsc2)c1` (centres undefined), the figure is -13.31%.
